Measurements taken from PubChem BioAssay (Tox21).
Values joined by “and” are separate entries in the source; they are usually repeats but may differ in a detail not shown here. Equal entries are not always repeated. Active and inactive are the calls of the source. Unless noted, calls follow the shape of the dose curve; as a rule, active = well fitted curve in the direction sought with a large enough effect in the repeat runs; inconclusive = weak or mixed curves; inactive = no such curve, though single readings can be large; an effect the other way counts as inactive or inconclusive.

Tests used:
[1] = qHTS assay for small molecules that induce genotoxicity in human embryonic kidney cells expressing luciferase-tagged ATAD5 (AID 651632); also: nearly all actives have a fitted effect of over 15% in size
Outline: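 Reporter cells (HEK293T) express luciferase-tagged ATAD5, a protein that accumulates after DNA damage. Treat 16 hr at 37C/5% CO2, add Amplite, wait 30 min at RT, and read luminescence.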

[2] = qHTS assay for small molecule agonists of the p53 signaling pathway - cell viability (AID 651633; calls by dose curve; also: nearly all actives have a fitted effect of over 30% in size; also: potency is read from the fitted curve at half-maximal effect)
Outline: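 p53RE-bla cells, seeded at 4,000 per well and rested 5 h at 37 C/5% CO2, received compounds in DMSO for 16 h at 37 C. CellTiter-Glo was then added, and luminescence was read after 30 min at room temperature to gauge cytotoxicity.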

[3] = qHTS assay for small molecules that induce genotoxicity in human embryonic kidney cells expressing luciferase-tagged ATAD5 - cell viability (AID 651634; calls by dose curve; also: nearly all actives have a fitted effect of over 25% in size; also: potency is read from the fitted curve at half-maximal effect)
Outline: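 Seeding of 2,000 HEK293T ATAD5-luciferase cells per well preceded pin-tool compound transfer. Plates sat 15.5 hr at 37C under 5% CO2, then fluorescence was read after 30 min with CellTiter-Fluor.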

[4] = qHTS assay for small molecule disruptors of the mitochondrial membrane potential - cell viability (AID 720634; calls by dose curve; also: nearly all actives have a fitted effect of over 20% in size; also: potency is read from the fitted curve at half-maximal effect)
Outline: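 Measuring cytotoxicity alongside mitochondrial potential, the screen quantified ATP by luminescence in HepG2 cells after 1 hr compound incubation and a 30 min room-temperature CellTiter-Glo step.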

[5] = qHTS assay for small molecule disruptors of the mitochondrial membrane potential (AID 720635); also: potency is read from the fitted curve at half-maximal effect
Outline: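 HepG2 cells (2,000/well) attached overnight at 37C, then took compound for 1 hr at 37C, 5% CO2. Mito-MPS dye was added for 30 min; fluorescence was read at 490/535 nm (monomers) and 540/590 nm (aggregates).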

[6] = qHTS assay to test for compound auto fluorescence at 590 nm (red) in HepG2 cells (AID 720674)
Outline: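 Compound auto-fluorescence is scored relative to Rose Bengal sodium, measured at 540/590 nm in live HepG2 cultures after 1 hr compound contact (37 C, 5% CO2).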

[7] = qHTS assay to test for compound auto fluorescence at 535 nm (green) in HepG2 cells (AID 720675)
[8] = qHTS assay to test for compound auto fluorescence at 460 nm (blue) in HEK293 cells (AID 720678)
Outline: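 Triamterene serves as the blue fluorophore standard. Compound signal at 405/460 nm is read in HEK293 wells (2,000 cells, 10% dialyzed FBS) after overnight treatment at 37C.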

[9] = qHTS assay to test for compound auto fluorescence at 590 nm (red) in HEK293 cells (AID 720679)
Outline: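 We plated HEK293 cells in 10% dialyzed FBS medium, let them adhere for 4-5 hr, then added 23 nL compound. Overnight at 37C and 5% CO2 preceded fluorescence measurement at 540/590nm.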

[10] = qHTS assay to test for compound auto fluorescence at 535 nm (green) in HEK293 cells (AID 720680)
[11] = qHTS assay to test for compound auto fluorescence at 460 nm (blue) in HEK293 cell free culture (AID 720681)
Outline: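 Test compounds were pinned into cell-free culture medium (DMEM with 10% FBS) and fluorescence was read directly at Ex/Em 405/460 nm. Signals were expressed as fluorescence equivalents of triamterene, with DMSO vehicle as control.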

[12] = qHTS assay to test for compound auto fluorescence at 535 nm (green) in HEK293 cell free culture (AID 720682)
Outline: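 Using fluorescein as calibrant, autofluorescence was quantified at 485/535 nm in cell-free DMEM containing 10% FBS after pintool addition of compound or vehicle.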

[13] = qHTS assay to test for compound auto fluorescence at 590 nm (red) in HEK293 cell free culture (AID 720683)
Outline: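 Tox21 10K library compounds were pinned into cell-free DMEM with 10% FBS and fluorescence was read at excitation 540 nm. Activity is expressed as Rose Bengal sodium equivalency.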

[14] = qHTS assay to test for compound auto fluorescence at 590 nm (red) in HepG2 cell free culture (AID 720684)
Outline: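 Measured in medium alone (MEM containing 10% FBS) following pintool addition of compound; emission at 590 nm with 540 nm excitation, referenced to Rose Bengal sodium.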

[15] = qHTS assay to test for compound auto fluorescence at 460 nm (blue) in HepG2 cell free culture (AID 720685)
Outline: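 Compound (23 nL) or DMSO pinned into cell-free MEM with 10% FBS; blue fluorescence read at 405/460 nm excitation/emission, expressed as auto-fluorescence equivalency to triamterene.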

[16] = qHTS assay to test for compound auto fluorescence at 535 nm (green) in HepG2 cell free culture (AID 720686)
[17] = qHTS assay to test for compound auto fluorescence at 460 nm (blue) in HepG2 cells (AID 720687)
Outline: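 Cells (2,000/well in MEM with 10% FBS) attached overnight at 37 C, then were exposed to compound or DMSO for 1 hr at 37 C, 5% CO2. Fluorescence read at Ex/Em 405/460 nm, expressed as triamterene-equivalent signal.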

[18] = target: Glucocorticoid receptor (Homo sapiens) (UniProt P04150); assay: qHTS assay to identify small molecule agonists of the glucocorticoid receptor (GR) signaling pathway (AID 720691; active = well fitted activation curve with a large enough effect in the signal ratio in the repeat runs, not every such curve was filed as active; inconclusive = weak or mixed curves, or effect the other way; inactive = no such curve, though single readings can be large or run the other way; the % refers to the signal ratio; also: potency is read from the fitted curve at half-maximal effect); settings: GR-bla HeLa, beta-lactamase reporter ratio, 18 h; activation: at 62.4 µM (top of the series) unless noted
Outline: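 Reporter read-out: fluorescence intensity following 2 h room-temperature LiveBLAzer B/G FRET substrate loading. Prior step: GR-bla HeLa cells held 4 h, then treated 18 h at 37 C.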

[19] = target: Glucocorticoid receptor (Homo sapiens) (UniProt P04150); assay: qHTS assay to identify small molecule antagonists of the glucocorticoid receptor (GR) signaling pathway (AID 720692; active = well fitted inhibition curve with a large enough effect in the signal ratio in the repeat runs, not every such curve was filed as active; inconclusive = weak or mixed curves, or effect the other way; inactive = no such curve, though single readings can be large or run the other way; the % refers to the signal ratio)
Outline: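 Dexamethasone (5 nM final) stimulated a stably integrated GRE-beta-lactamase reporter in HeLa cells during 18 h co-incubation with compounds; signal was quantified as fluorescence intensity of B/G FRET substrate after 2 h.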

[20] = qHTS assay for small molecule agonists of the p53 signaling pathway (AID 651631; calls by dose curve; also: nearly all actives have a fitted effect of over 15% in size)
Outline: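 Stably transfected HCT-116 cells (beta-lactamase behind p53 response elements) get compounds after a 5 h settling period; 16 h later at 37 °C, FRET substrate is loaded and fluorescence read after 2 h.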
% is scaled to controls: 0 for no effect and ±100 for the full control effect.

Chain of Glucocorticoid receptor (Homo sapiens) (P04150 whole entry, looked up): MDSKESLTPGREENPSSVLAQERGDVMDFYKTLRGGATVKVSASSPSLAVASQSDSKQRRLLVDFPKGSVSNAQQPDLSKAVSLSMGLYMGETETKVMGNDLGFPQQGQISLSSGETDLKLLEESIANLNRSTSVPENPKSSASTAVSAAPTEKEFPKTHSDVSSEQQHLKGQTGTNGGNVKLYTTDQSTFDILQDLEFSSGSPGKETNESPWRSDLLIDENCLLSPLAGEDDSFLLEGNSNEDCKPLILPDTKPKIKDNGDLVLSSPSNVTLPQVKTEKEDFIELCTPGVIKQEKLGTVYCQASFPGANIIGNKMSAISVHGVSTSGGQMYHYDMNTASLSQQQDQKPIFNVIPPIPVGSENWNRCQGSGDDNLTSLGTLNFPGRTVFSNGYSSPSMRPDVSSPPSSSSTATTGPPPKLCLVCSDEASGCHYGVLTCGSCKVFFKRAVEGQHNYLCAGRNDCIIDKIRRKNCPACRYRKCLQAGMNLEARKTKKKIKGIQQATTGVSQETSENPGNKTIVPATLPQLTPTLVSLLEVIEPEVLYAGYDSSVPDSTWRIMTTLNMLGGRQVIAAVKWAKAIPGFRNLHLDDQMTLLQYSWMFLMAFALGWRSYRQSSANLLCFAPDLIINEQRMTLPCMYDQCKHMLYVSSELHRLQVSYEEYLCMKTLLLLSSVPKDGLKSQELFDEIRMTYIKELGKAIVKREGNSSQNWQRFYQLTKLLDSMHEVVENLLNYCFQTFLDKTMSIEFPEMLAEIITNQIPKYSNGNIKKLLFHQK

Cc1cccc(C)c1NC(=O)CN(CC(=O)O)CC(=O)O
inactive: Potency [1] | Potency [2] | Potency [3] | Potency [4] | Potency [5] | Potency [6] | Potency [7] | outcome [8] | Potency [9] | outcome [10] | outcome [11] | outcome [12] | Potency [13] | Potency [14] | outcome [15] | Potency [16] | outcome [17] | Potency [18] | Potency [19]

O=C1C(O)=C(O)C(=O)C(O)=C1O
inactive: Potency [1] | Potency [2] | Potency [3] | Potency [4] | Potency [5] | Potency [6] | Potency [7] | outcome [8] | Potency [9] | outcome [10] | outcome [11] | outcome [12] | Potency [13] | Potency [14] | outcome [15] | Potency [16] | outcome [17] | Potency [18] | Potency [19]

CCCCCCCCCc1ccc(OCCOCCO)cc1
active: Potency [2] 29.8 µM | Potency [3] 18.8 µM | Potency [5] 10.6 µM and 1.44 µM
inactive: Potency [1] | Potency [4] | Potency [6] | Potency [7] | outcome [8] | Potency [9] | outcome [10] | outcome [11] | outcome [12] | Potency [13] | Potency [14] | outcome [15] | Potency [16] | outcome [17] | Potency [18]

NC(=O)C(c1ccccc1)(c1ccccc1)[C@@H]1CCN(CCc2ccc3c(c2)CCO3)C1
inactive: Potency [20] | Potency [1] | Potency [3] | Potency [4] | Potency [6] | Potency [7] | outcome [8] | Potency [9] | outcome [10] | outcome [11] | outcome [12] | Potency [13] | Potency [14] | outcome [15] | Potency [16] | outcome [17] | Potency [18] | Potency [19]

CC[N+](C)(CC)CCOC(=O)C(O)(c1ccccc1)C1CCCCC1 (configuration not stated)
inactive: Potency [1] | Potency [2] | Potency [3] | Potency [4] | Potency [5] | Potency [6] | Potency [7] | outcome [10] | outcome [11] | outcome [12] | Potency [13] | Potency [14] | outcome [15] | outcome [17] | Potency [18] | Potency [19]

CCCCOC(=O)CCCCCCCC(=O)OCCCC
inactive: Potency [1] | Potency [2] | Potency [3] | Potency [4] | Potency [5] | Potency [6] | Potency [7] | outcome [8] | Potency [9] | outcome [10] | outcome [11] | outcome [12] | Potency [13] | Potency [14] | outcome [15] | outcome [17]

CCC(=O)O[C@]1(C(=O)CCl)[C@@H](C)C[C@H]2[C@@H]3CCC4=CC(=O)C=C[C@]4(C)[C@@]3(F)[C@@H](O)C[C@@]21C
inactive: Potency [1] | Potency [2] | Potency [3] | Potency [4] | Potency [7] | outcome [8] | Potency [9] | outcome [10] | outcome [11] | outcome [12] | Potency [13] | Potency [14] | outcome [15] | Potency [16] | outcome [17]
active: Potency [5] 23.7 µM | Potency [18] 0.6 nM

CCO[Si](CCCCl)(OCC)OCC
inactive: Potency [1] | Potency [2] | Potency [3] | Potency [4] | Potency [6] | Potency [7] | outcome [8] | Potency [9] | outcome [10] | outcome [11] | outcome [12] | Potency [13] | Potency [14] | outcome [15] | Potency [16] | outcome [17] | Potency [18] | Potency [19]
active: Potency [5] 48.1 µM

Brc1c2ccccc2cc2ccccc12
inactive: Potency [1] | Potency [2] | Potency [3] | Potency [6] | Potency [7] | outcome [8] | Potency [9] | outcome [10] | outcome [11] | outcome [12] | Potency [13] | Potency [14] | outcome [15] | Potency [16] | outcome [17] | Potency [19]
active: Potency [4] 55 µM | Potency [5] 30.9 µM | activation [18] 9.34% [inconclusive] [at 79.2 µM]

CC(CSC(=O)c1ccccc1)C(=O)N1C[C@@H](Sc2ccccc2)C[C@H]1C(=O)O (some centres not stated)
inactive: Potency [1] | Potency [2] | Potency [3] | Potency [4] | Potency [5] | Potency [6] | Potency [7] | Potency [9] | outcome [10] | outcome [11] | outcome [12] | Potency [13] | Potency [14] | outcome [15] | Potency [16] | outcome [17] | Potency [18] | Potency [19]

CCOc1ccc(O)cc1
inactive: Potency [20] | Potency [2] | Potency [3] | Potency [4] | Potency [5] | Potency [7] | outcome [8] | Potency [9] | outcome [10] | outcome [11] | outcome [12] | Potency [13] | Potency [14] | outcome [15] | outcome [17] | Potency [18]

NC(N)=NCCC[C@H](N)C(=O)O
inactive: Potency [1] | Potency [2] | Potency [3] | Potency [4] | Potency [5] | Potency [6] | Potency [7] | outcome [8] | outcome [10] | outcome [11] | outcome [12] | Potency [13] | Potency [14] | outcome [15] | outcome [17] | Potency [18] | Potency [19]
